Here are results for 9 compounds from ChEMBL document CHEMBL1961873, “Compounds: GSK PKIS; Assays: Nanosyn kinase panel” (2012).

Test [1] addresses T1, Serine/threonine-protein kinase Nek9 (Homo sapiens) (UniProt Q8TD19).
T1 sequence (whole entry): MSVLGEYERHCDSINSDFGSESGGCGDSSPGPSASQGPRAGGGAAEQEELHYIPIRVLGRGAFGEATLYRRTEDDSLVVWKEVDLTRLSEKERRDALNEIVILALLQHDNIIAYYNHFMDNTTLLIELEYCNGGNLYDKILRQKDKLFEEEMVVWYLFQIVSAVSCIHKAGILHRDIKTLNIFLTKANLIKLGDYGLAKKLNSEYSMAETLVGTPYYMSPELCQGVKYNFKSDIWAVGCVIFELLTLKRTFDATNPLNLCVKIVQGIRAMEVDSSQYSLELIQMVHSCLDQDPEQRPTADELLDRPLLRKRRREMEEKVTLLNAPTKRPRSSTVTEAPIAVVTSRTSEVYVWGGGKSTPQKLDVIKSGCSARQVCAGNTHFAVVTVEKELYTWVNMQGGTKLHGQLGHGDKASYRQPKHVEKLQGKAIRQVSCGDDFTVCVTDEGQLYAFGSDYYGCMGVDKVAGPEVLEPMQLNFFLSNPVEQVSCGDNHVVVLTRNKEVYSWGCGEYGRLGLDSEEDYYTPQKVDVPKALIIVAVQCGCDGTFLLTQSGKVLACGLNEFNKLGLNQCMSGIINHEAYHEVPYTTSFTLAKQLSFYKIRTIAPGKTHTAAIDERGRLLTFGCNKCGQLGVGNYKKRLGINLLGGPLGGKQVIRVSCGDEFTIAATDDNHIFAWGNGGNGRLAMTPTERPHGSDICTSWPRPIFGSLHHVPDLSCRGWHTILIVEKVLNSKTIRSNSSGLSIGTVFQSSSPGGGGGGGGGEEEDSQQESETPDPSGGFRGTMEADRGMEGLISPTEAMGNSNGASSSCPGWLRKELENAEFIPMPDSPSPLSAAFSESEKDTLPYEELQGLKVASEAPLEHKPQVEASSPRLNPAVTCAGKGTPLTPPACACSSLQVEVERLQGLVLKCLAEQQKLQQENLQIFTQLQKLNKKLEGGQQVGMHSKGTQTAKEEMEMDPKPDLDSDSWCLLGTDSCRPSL
Particulars: at 1 µM.

Test [2] addresses Serine/threonine-protein kinase PLK1 (Homo sapiens) (UniProt P53350). Particulars: at 0.1 µM.
Test [3] shares this target. The conditions noted are these: at 1 µM.
The target in test [4] is T2, Dual specificity protein kinase TTK (Homo sapiens) (UniProt P33981).
T2 sequence (whole entry): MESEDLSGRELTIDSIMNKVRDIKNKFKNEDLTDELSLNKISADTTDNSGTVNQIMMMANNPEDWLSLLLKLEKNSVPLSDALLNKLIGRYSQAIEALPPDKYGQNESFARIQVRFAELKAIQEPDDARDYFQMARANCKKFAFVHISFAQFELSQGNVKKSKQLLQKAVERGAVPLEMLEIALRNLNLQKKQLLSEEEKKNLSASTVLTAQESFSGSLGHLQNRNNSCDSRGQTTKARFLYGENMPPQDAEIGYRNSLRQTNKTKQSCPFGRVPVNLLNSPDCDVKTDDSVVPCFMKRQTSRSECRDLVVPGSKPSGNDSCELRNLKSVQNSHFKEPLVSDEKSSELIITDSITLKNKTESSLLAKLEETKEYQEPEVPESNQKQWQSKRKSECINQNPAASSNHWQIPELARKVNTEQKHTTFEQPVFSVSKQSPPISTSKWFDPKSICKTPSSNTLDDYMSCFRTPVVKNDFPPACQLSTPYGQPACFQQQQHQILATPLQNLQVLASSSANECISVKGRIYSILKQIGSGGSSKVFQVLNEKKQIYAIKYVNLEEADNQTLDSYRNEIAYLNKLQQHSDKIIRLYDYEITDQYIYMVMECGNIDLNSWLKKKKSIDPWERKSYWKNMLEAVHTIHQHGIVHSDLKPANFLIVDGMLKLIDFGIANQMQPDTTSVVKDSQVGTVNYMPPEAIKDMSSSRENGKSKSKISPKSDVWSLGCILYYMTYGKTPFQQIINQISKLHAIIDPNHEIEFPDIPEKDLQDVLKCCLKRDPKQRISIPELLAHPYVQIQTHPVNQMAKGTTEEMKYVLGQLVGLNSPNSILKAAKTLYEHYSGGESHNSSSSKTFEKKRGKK
Particulars: at 0.1 µM.

Test [5] has as its system T3, Receptor-type tyrosine-protein kinase FLT3 (Homo sapiens), P36888 [D835Y].
T3 sequence (whole entry): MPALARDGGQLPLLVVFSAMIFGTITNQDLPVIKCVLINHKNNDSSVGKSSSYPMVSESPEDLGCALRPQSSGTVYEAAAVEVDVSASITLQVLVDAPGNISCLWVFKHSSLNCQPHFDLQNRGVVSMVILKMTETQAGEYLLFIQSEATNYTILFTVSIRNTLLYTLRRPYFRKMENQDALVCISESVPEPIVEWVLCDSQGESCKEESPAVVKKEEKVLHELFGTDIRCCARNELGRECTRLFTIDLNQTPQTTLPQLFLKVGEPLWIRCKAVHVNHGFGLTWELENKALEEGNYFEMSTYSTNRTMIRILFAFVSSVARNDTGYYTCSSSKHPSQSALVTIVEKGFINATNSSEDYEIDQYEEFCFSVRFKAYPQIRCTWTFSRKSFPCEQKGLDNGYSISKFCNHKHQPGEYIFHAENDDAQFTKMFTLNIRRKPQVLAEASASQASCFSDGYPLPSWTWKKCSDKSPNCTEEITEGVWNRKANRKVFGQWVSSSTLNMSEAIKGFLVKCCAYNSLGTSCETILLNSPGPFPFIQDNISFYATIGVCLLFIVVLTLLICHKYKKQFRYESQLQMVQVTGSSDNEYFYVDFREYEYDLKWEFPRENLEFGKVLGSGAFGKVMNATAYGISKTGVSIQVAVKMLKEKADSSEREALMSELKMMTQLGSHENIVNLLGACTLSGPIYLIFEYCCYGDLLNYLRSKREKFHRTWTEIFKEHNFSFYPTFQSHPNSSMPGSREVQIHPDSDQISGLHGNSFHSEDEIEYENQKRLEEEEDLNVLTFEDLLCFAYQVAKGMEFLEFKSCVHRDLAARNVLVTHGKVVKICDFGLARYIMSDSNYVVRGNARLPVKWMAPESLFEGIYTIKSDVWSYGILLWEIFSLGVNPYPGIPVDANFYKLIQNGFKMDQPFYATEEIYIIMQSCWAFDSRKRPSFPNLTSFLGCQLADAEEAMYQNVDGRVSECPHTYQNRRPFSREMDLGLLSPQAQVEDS
Particulars: at 1 µM.

Test [6] concerns the target Vascular endothelial growth factor receptor 3 (Homo sapiens) (UniProt P35916). The conditions noted are these: at 0.1 µM.
Test [7] shares this target. Particulars: at 1 µM.
In test [8] the target is Macrophage colony-stimulating factor 1 receptor (Homo sapiens) (UniProt P07333). The conditions noted are these: at 0.1 µM.
Sequence of Macrophage colony-stimulating factor 1 receptor (Homo sapiens) (P07333 whole entry): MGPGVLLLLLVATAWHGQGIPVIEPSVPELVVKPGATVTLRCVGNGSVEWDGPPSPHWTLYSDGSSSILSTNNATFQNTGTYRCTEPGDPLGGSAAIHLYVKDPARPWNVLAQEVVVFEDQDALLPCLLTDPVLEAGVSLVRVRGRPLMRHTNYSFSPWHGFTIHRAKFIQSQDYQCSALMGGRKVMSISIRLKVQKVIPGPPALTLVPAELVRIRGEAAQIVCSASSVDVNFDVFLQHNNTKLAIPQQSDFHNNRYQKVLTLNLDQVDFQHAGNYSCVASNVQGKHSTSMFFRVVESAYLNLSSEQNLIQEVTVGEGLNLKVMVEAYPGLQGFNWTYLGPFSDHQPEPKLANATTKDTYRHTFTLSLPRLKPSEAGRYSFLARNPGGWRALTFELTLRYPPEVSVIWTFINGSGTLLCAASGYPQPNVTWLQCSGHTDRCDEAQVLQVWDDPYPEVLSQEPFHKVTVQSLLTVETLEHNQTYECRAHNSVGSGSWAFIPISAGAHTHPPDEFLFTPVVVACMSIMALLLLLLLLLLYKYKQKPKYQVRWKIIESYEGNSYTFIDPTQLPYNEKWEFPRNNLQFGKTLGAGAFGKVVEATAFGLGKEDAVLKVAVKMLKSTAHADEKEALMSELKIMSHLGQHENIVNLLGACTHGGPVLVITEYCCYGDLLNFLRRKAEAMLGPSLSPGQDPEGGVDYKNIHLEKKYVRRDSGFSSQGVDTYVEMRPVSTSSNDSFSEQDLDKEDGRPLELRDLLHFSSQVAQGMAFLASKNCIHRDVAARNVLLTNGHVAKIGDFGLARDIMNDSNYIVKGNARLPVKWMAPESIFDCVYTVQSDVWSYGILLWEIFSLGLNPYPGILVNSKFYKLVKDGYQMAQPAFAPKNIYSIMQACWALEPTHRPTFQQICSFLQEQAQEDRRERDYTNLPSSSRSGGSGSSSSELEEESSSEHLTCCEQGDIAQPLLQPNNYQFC
The target is the same in test [9]. Particulars: at 1 µM.
The target in test [10] is Tyrosine-protein kinase Fyn (Homo sapiens) (UniProt P06241). The conditions noted are these: at 0.1 µM.
Sequence of Tyrosine-protein kinase Fyn (Homo sapiens) (P06241 2-537 limits assumed): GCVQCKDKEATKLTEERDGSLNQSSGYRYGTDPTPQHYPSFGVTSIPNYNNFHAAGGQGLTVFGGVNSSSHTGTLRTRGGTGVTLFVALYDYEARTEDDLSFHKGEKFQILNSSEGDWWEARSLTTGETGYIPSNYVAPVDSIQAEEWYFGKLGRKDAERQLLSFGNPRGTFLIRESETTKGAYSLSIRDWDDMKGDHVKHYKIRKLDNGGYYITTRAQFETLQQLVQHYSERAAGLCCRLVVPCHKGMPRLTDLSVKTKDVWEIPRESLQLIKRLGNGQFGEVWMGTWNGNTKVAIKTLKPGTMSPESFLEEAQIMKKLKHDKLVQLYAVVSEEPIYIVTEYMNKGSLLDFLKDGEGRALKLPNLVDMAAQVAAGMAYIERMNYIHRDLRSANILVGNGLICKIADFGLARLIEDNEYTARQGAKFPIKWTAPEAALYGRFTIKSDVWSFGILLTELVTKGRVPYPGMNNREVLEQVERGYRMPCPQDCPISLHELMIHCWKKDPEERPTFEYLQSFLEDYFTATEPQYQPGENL

SMILES strings stand for the structures.

Sequence of Vascular endothelial growth factor receptor 3 (Homo sapiens) (P35916 whole entry): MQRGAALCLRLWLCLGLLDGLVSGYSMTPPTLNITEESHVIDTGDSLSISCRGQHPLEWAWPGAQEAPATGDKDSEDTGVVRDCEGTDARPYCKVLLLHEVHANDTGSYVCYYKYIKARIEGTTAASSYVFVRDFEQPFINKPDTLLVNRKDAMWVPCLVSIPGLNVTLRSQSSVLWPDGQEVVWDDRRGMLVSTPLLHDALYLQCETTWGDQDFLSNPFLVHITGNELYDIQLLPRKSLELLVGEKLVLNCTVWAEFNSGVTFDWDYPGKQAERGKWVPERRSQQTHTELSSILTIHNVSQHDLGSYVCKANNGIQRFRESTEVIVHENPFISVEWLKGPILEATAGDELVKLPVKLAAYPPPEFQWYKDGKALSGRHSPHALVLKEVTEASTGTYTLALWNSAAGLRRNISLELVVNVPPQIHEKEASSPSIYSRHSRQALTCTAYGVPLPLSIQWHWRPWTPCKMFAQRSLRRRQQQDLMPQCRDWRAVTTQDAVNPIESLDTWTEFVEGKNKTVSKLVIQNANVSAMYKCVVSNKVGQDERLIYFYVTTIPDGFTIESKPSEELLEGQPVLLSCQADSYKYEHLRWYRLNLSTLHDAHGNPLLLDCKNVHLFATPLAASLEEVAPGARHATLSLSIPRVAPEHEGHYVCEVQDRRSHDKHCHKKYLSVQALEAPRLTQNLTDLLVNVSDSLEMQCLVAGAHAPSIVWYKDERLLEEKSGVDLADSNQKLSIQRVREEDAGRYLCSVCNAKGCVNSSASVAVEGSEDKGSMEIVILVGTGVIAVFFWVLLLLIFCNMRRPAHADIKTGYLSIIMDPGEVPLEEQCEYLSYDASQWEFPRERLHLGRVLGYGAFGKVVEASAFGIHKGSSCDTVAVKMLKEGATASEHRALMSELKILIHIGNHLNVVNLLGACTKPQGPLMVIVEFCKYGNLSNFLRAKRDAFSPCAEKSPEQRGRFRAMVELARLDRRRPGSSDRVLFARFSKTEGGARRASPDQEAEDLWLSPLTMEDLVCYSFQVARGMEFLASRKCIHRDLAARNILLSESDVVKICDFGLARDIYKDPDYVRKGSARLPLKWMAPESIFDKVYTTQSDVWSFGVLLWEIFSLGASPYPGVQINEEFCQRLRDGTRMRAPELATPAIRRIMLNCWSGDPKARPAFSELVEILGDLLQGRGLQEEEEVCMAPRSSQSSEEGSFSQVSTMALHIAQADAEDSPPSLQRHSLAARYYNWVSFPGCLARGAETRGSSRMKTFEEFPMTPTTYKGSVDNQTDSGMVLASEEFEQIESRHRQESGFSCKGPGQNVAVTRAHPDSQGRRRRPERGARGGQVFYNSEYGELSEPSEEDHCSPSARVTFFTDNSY
Sequence of Serine/threonine-protein kinase PLK1 (Homo sapiens) (P53350 whole entry): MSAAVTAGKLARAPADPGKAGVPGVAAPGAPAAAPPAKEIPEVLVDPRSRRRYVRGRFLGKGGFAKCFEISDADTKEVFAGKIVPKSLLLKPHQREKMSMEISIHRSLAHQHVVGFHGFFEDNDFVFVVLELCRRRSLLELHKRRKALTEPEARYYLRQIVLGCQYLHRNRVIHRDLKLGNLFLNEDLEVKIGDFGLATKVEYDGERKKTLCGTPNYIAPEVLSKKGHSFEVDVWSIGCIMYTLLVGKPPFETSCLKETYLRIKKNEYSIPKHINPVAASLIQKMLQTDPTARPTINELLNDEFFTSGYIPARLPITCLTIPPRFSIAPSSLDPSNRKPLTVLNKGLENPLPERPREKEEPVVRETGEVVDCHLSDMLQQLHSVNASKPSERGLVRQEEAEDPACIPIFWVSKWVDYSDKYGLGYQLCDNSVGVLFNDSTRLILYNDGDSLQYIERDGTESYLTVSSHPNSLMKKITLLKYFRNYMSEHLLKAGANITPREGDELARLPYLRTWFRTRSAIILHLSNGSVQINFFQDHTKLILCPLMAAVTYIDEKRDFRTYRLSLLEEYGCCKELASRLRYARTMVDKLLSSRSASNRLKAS

Turning to `CNC(=O)c1cncc(/C=C/c2ccccc2Cl)c1`, the inhibition was 3.22% in test [1]; -0.94% in test [2]; -0.72% in [3]; 1.16% in [4]; 7.46% in test [5]; 15.2% in test [6]. The inhibition in [7] came out at 13.6%; in [8], 3.45%; in test [9] it was 4.05%; in test [10], 2.42%.
On to `FC(F)(F)c1cccc(-c2nn3ncccc3c2-c2ccnc(Nc3ccc4c(c3)OCCO4)n2)c1`, for which the inhibition in test [1] was found to be 1.67%; in [2], 1.26%; in test [3] it was 0.65%; in [4], 6.38%; in [5], 3.11%; in [6], 3.34%. Moreover, the inhibition worked out at 18.5% in test [7], 1.23% in test [8], 7.02% in test [9] and 7.47% in test [10].
In the case of `c1cc(-c2cnn3nc(N4CCOCC4)ccc23)nc(NC2CC2)n1`, the inhibition in test [1] is -2.57%; in [2], 2.55%; in test [3], 2.08%; in test [4], 18.4%; in [5] it was 37.5%; in [6] it was 5.93%. The inhibition in test [7] was found to be 29.9%; in test [8], 6.94%; in test [9], 33.7%; in [10], 0.47%.
For the compound `CN1CCC(n2cnc(-c3ccc(F)cc3)c2-c2ccnc(Nc3ccccc3)n2)CC1`, the inhibition in test [1] was 10.1%; in [2] it was 6.81%; in [3], 2.65%; in test [4], 9.56%; in test [5], 2.38%; in test [6], 0.02%. Also, the inhibition is 1.32% in test [7], -1.19% in [8], 4.11% in [9] and 0.05% in [10].
For `CN(C)CCOc1ccc(-c2nc(-c3ccncc3)c(-c3ccc4c(c3)CC/C4=N\O)[nH]2)cc1`, the inhibition came out at 4.4% in test [1]; 2.08% in test [2]; 2.04% in test [3]; 6.91% in [4]; 7.87% in test [5]; 1.85% in [6]. The inhibition in test [7] is 3.47%; in test [8], -1.89%; in test [9], 4.02%; in [10], 0.02%.
Consider `CCn1cc(-c2ccnc3[nH]ccc23)c(-c2cccc(NC(=O)Nc3ccc(OCc4ccccc4)cc3)c2)n1`, for which the inhibition is 1.16% in test [1]; -0.45% in [2]; -0.98% in [3]; 7.9% in [4]; 0.68% in test [5]; -0.45% in test [6]. Further, the inhibition was -0.67% in test [7], -7.9% in test [8], 0.27% in test [9] and 0.67% in [10].
Take `COc1cccc(-n2ncc3c(N/N=C/c4ccc(F)cc4)ncnc32)c1`: the inhibition stood at 6.76% in [1]; 1.91% in test [2]; 4.22% in test [3]; 7.93% in test [4]; 12.3% in test [5]; 7.04% in test [6]. Further, the inhibition in [7] was 6.84%; in test [8], 6.04%; in test [9] it was 5.69%; in test [10], 8.43%.
In the case of `COc1ccc(-c2cc(-c3c[nH]nc3-c3ccccn3)ccn2)cc1`, the inhibition in test [1] turned out to be 9.65%; in [2], 3.67%; in test [3], 4.38%; in test [4], 13.4%; in test [5] it was 1.61%; in [6] it was 5.28%. Further, the inhibition in test [7] was 4.26%; in test [8], 6.09%; in [9], 5.24%; in [10], 3.23%.
Take `CC(C)COC(=O)c1ccc2c(c1)/C(=C/Nc1ccc(S(N)(=O)=O)cc1)C(=O)N2`: the inhibition was determined as 0.18% in test [1]; 1.14% in test [2]; 2.98% in [3]; 53.6% in test [4]; 86.5% in [5]; 30.1% in [6]. Also, the inhibition in test [7] stood at 80.6%; in test [8], 7.27%; in test [9], 45.8%; in test [10], 22.6%.

By inhibition is commonly meant the drop in the measured response relative to a control, in per cent.
